IL-1B inflam inh = blocks inflammasome-driven IL-1 beta release; THP-1 LPS/ATP IL-1B secretion, AlphaLISA, 16 h; active compounds read low; activity change, % at 57.5 µM; 360,000 tested, 4.7% active; in the data active = activity change below about -50%; inconclusive = mostly about -30% to -49%
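Secreted IL-1B measured by AlphaLISA bead assay after 16 h compound exposure of THP-1 cells; compounds (final up to 57.5 uM) added 1 h before LPS (250 ng/mL) and ATP (1.25 mM) stimulation; lower signal means less secretion.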
RORg inh = blocks mouse ROR gamma transcriptional activity | AID 2551 | Drosophila S2 Gal4-RORgamma UAS-luciferase reporter, 20 h | 310,000 tested, 5.4% active | Potency, µM (titrated, usually from 53.6 µM), inactives show top-dose activity change, negative = inhibition, hits mostly inhibitors | P51450; also: potency is read from the fitted curve at half-maximal effect; nearly all actives have a fitted effect of over 60% in size
Target sequence (P51450 whole entry, looked up, the tested form may be a part): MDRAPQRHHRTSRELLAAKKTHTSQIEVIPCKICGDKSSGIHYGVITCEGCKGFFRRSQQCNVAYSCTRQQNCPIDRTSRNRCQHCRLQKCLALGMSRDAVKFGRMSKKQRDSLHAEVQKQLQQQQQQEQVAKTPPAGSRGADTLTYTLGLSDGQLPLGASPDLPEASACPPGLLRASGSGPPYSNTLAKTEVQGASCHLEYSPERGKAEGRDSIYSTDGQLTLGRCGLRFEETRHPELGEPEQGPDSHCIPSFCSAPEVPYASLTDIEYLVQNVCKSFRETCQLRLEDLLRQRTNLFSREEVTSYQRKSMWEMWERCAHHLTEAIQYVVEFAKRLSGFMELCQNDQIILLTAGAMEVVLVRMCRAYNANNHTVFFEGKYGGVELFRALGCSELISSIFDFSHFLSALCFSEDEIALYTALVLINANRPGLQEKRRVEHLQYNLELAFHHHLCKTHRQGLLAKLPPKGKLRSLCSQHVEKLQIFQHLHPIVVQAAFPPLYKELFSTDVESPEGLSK
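Schneider cells (Drosophila), stable Gal4 DBD–ROR gamma + UAS-luc; 1 hr cmpd preincubation; Cu2+ induction 700 uM final; 20 hr ambient; luminescence.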
DT40 TDP1 no CPT = qHTS for Inhibitors of human tyrosyl-DNA phosphodiesterase 1 (TDP1): qHTS in cells in absence of CPT | DT40 Tdp1-/- hTDP1 cells, no CPT, ATP luminescence, 48 h | Potency, µM (titrated, usually from 46.2 µM), inactives show at the top dose activity change, negative = growth inhibition, usual class: inhibitors | 420,000 tested, 15% active; also: potency is read from the fitted curve at half-maximal effect; nearly all actives have a fitted effect of over 55% in size
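Camptothecin absent (DMSO only). Human TDP1-complemented DT40 knockout cells, 400 cells/well, 37 °C for minimum 48 hr; ATP measured via CellTiter-Glo, 30 min dark incubation, luminescence.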
DT40 TDP1 CPT = DT40-hTDP1 cell growth loss with CPT | chicken DT40 Tdp1-/-;hTDP1 cells + 20 nM CPT, ATP luminescence, 48 h | Potency, µM (top dose mostly 46.2 µM), inactives show top-dose activity change, negative = growth inhibition, actives largely listed as inhibitors | 420,000 tested, 12% active | AID 686979; also: potency is read from the fitted curve at half-maximal effect; nearly all actives have a fitted effect of over 55% in size
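Cell growth measured by CellTiter-Glo luminescence after a minimum 48 h, 37 C compound exposure with 20 nM CPT in Tdp1-knockout DT40 cells stably expressing hTDP1, seeded 400/well; qHTS titration format.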
VP16 counter = inhibits Gal4-VP16 luciferase reporter, ROR gamma counter-screen. Potency, µM (top dose mostly 53.6 µM), without a hit: at the top dose activity, negative = inhibition, most hits filed as inhibitors. 310,000 tested, 3.5% active. Drosophila S2 Gal4-VP16 UAS-luciferase, luminescence, 20 h. AID 2546;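 also: Gal4-VP16 expression switched on by copper sulfate through the metallothionein promoter; potency is read from the fitted curve at half-maximal effect; nearly all actives have a fitted effect of over 50% in size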
ELG1 DNA repair = inhibitors of ELG1-dependent DNA repair in HEK293T cells; 330,000 tested, 2.3% active; HEK293T ELG1-luciferase reporter, luminescence, 16 h; DNA damage induced by 5-fluorouridine; Potency, µM (doses to about 46.1 µM), for inactives: top-dose activity change, negative = inhibition, hits mostly inhibitors; also: potency is read from the fitted curve at half-maximal effect; nearly all actives have a fitted effect of over 55% in size
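HEK293T cells expressing luciferase-tagged ELG1 (2,000/well) received 5-Fluorouridine plus compound or DMSO for 16 hr at 37 °C. Luciferase was read by ONE-Glo luminescence after 30 min at room temperature.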
* hit, by the source's call; [ ] = dose if it differs, or a comment. Sampled rows, rich in hits. Any-hit rate of the full collection: about 21%. Unless noted, calls follow the shape of the dose curve; as a rule, active = well fitted curve in the direction sought with a large enough effect; inconclusive = small, poorly fitted or top-dose-only effect, or another doubt; inactive = no such curve, though single readings can be large; an effect the other way counts as inactive or inconclusive. % is scaled to controls: 0 for no effect and ±100 for the full control effect.

How did Cc1c(C(=O)N2CCN(Cc3ccccc3)CC2)sc2ncnc(N3CCOCC3)c12 do in these assays?
IL-1B inflam inh: 28.9; RORg inh: -18.7%; DT40 TDP1 no CPT: -18.2%; DT40 TDP1 CPT: inconclusive; VP16 counter: -1.0%[0.365 µM]; ELG1 DNA repair: -21.0%

What do the screens show for `Cc1cc(C)cc(OCc2ccc(C(=O)Nc3ccccc3F)o2)c1`?
DT40 TDP1 no CPT: inconclusive; DT40 TDP1 CPT: -22.9%

Results for O=C(Cn1ncc(Cl)c(Cl)c1=O)NC1CCS(=O)(=O)C1 (stereo not given) ?
IL-1B inflam inh: -5.9; RORg inh: -4.0%; DT40 TDP1 no CPT: 20.6µM*; DT40 TDP1 CPT: 23.1µM*; VP16 counter: 17.7%; ELG1 DNA repair: 8.9%

How did COc1ccc2c(CNCC(C)c3ccccc3)c(C(=O)O)n(Cc3ccc(F)cc3Cl)c2c1 (stereo not given) do in these assays?
DT40 TDP1 no CPT: -11.5%; DT40 TDP1 CPT: -17.1%

How did CC(C)OCCCNC(=O)c1c(N)n(/N=C/c2cccs2)c2nc3ccccc3nc12 do in these assays?
IL-1B inflam inh: -28.6; RORg inh: -17.7%; DT40 TDP1 no CPT: inconclusive; DT40 TDP1 CPT: inconclusive; VP16 counter: -7.4%; ELG1 DNA repair: -15.8%

What do the screens show for `O=C(Nc1ccc(Cl)c(S(=O)(=O)N2CCCCC2)c1)c1cccnc1`?
IL-1B inflam inh: 0.0; DT40 TDP1 no CPT: inconclusive; DT40 TDP1 CPT: 18.4µM*; ELG1 DNA repair: inconclusive

Results for Cc1c(NC(=O)Nc2cccs2)cccc1[N+](=O)[O-] ?
IL-1B inflam inh: 0.0; RORg inh: inconclusive; DT40 TDP1 no CPT: inconclusive; DT40 TDP1 CPT: inconclusive; VP16 counter: inconclusive; ELG1 DNA repair: inconclusive

What do the screens show for `CCN(CCCCO)c1nc(C)nc2c1c(C)c(C)n2-c1c(C)cc(C)cc1C`?
RORg inh: 11.2µM*; VP16 counter: inconclusive

What do the screens show for `Cc1ccc(S(=O)(=O)CCC(=O)N2CCN(c3ccc([N+](=O)[O-])cc3)CC2)cc1`?
IL-1B inflam inh: -12.6; RORg inh: inconclusive; DT40 TDP1 no CPT: 10.3µM*; DT40 TDP1 CPT: 18.4µM*; VP16 counter: inconclusive; ELG1 DNA repair: inconclusive

Results for COc1cc2nc(N3CCCC(O)C3)c(CNCc3ccccc3F)cc2c(OC)c1OC (stereo not given) ?
DT40 TDP1 no CPT: -25.9%; DT40 TDP1 CPT: -1.0%[9.04 µM]

How did O=C(c1n[nH]c(=O)c2ccccc12)N1CCN(S(=O)(=O)c2ccccc2Cl)CC1 do in these assays?
IL-1B inflam inh: -8.7; DT40 TDP1 no CPT: inconclusive; DT40 TDP1 CPT: inconclusive; ELG1 DNA repair: -17.3%

Results for O=C(COc1ccc([N+](=O)[O-])cc1)NNC(=O)C1COc2ccccc2O1 (stereo not given) ?
IL-1B inflam inh: 15.3; DT40 TDP1 no CPT: -18.7%; DT40 TDP1 CPT: -2.6%

Results for CCN(CC(=O)Nc1ccc(OC)c(OC)c1)CC(=O)Nc1ccccc1C(F)(F)F ?
IL-1B inflam inh: -10.5; RORg inh: 21.2%; DT40 TDP1 no CPT: inconclusive; DT40 TDP1 CPT: inconclusive; VP16 counter: 1.3%; ELG1 DNA repair: 1.7%

What do the screens show for `O=C(CSc1nc2nc(-c3cccs3)cc(C(F)(F)F)c2c(=O)[nH]1)Nc1ccc(F)c(F)c1`?
IL-1B inflam inh: 0.0; RORg inh: inconclusive; DT40 TDP1 no CPT: 4.11µM*; DT40 TDP1 CPT: 6.51µM*; VP16 counter: inconclusive; ELG1 DNA repair: inconclusive

What do the screens show for `Cc1ccccc1OCC(O)Cn1c(NCc2ccco2)nc2c1c(=O)n(C)c(=O)n2C` (stereo not given)?
IL-1B inflam inh: 19.4; RORg inh: -6.5%; DT40 TDP1 no CPT: 10.3µM*; DT40 TDP1 CPT: 11.6µM*; VP16 counter: inconclusive; ELG1 DNA repair: inconclusive

What do the screens show for `CCOc1ccc(S(=O)(=O)N2CCOCC2)cc1NC(=O)CCN1C(=O)NC2(CCCC2)C1=O`?
IL-1B inflam inh: -16.6; DT40 TDP1 no CPT: 5.3%; DT40 TDP1 CPT: 21.2%

Results for CN(CC(=O)NCc1ccc(F)cc1)S(=O)(=O)c1ccc(Br)s1 ?
IL-1B inflam inh: -3.5; RORg inh: 30.0%; DT40 TDP1 no CPT: -2.4%; DT40 TDP1 CPT: -11.9%; VP16 counter: -5.1%; ELG1 DNA repair: 1.9%

How did CCOc1ccc2[nH]c3c(NCCc4ccc(OC)c(OC)c4)ncnc3c2c1 do in these assays?
IL-1B inflam inh: -96.5*; RORg inh: 5.4%; DT40 TDP1 no CPT: 2.91µM*; DT40 TDP1 CPT: 4.11µM*; VP16 counter: -21.9%; ELG1 DNA repair: 20.6µM*

High-throughput results: PubChem, National Center for Advancing Translational Sciences (NCATS)
